# Ba/F3 V617F tox – reduce viability of Ba/F3 cells dependent on JAK2V617F; Ba/F3 EpoR-JAK2V617F viability, ATP luminescence; inhibition, % at 5.6 µM; actives 1.1% (n = 220,000);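 active means inhibition above the campaign mean plus 3 SD over all tested compounds, cut at about 24% in these data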;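 further: cytokine-independent growth of Ba/F3 cells driven by EpoR plus mutant JAK2; 0% = DMSO-treated cells and 100% = JAK inhibitor I control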
# IEC-6 tox-1 – kills IEC-6 intestinal cells in KLF5 counter-screen; IEC-6 cytotoxicity, luminescence viability; inhibition, % at 5 µM; actives 0.78% (n = 290,000);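 further: 0% = plate median of test compound wells and 100% = cytotoxic reference compound wells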
# APP 5UTR inh – APP translation inhibition; AID 1285; actives 0.82% (n = 190,000); SH-SY5Y APP 5'UTR-luciferase reporter, luminescence; inhibition, % at 2 µM;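 active means inhibition above a set limit, derived from the sample mean plus 3 SD, cut at about 45% in these data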
# KLF5 inhibitor – kruppel-like factor 5 inhibition. DLD-1 KLF5 promoter-luciferase reporter, luminescence. inhibition, % at 5 µM. actives 0.23% (n = 290,000). AID 1700;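 active means inhibition above a per-plate limit of that plate's mean compound inhibition plus 3 SD, cut at about 60% in these data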;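 further: 0% = DMSO wells and 100% = LY294002 at 200 µM; higher means less KLF5 promoter-driven luciferase light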
# BaF3 parental – parental Ba/F3 viability inhibition as JAK2V617F counter-screen. CellTiter-Glo ATP luminescence. inhibition, % at 5.6 µM. actives 1.1% (n = 220,000). AID 1486;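 active means inhibition above a per-campaign cutoff, the mean inhibition of all tested compounds plus 3 SD, cut at about 27% in these data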;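 further: 0% = DMSO wells and 100% = JAK Inhibitor I control wells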
# KLF5 inh confirm – KLF5 inhibition, confirmation assay. shares compounds with KLF5 inhibitor. DLD-1 KLF5 promoter firefly luciferase reporter, luminescence. inhibition, % at 4 µM. AID 1834. actives 79% (n = 610);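 active means inhibition above a set limit taken from the earlier primary screen, cut at about 63% in these data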;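 further: 0% = DMSO wells and 100% = LY294002 at 200 µM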
# IEC-6 tox-2 – kills rat IEC-6 cells in KLF5 counter-screen; shares compounds with KLF5 inhibitor; IEC-6 rat intestinal cells, viability luminescence; inhibition, % at 4 µM; actives 56% (n = 610); AID 1905; in the data active means inhibition above about 23%;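 further: cells exposed to compounds for 48 hours before viability read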
# IEC-6 tox confirm – confirmation of cytotoxic compounds in rat IEC-6 intestinal epithelial cells; shares compounds with IEC-6 tox-1; IEC-6 rat intestinal epithelial viability, luminescence; inhibition, % at 5 µM; actives 63% (n = 1,900); AID 1907;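 further: 0% = vehicle and 100% = reference cytotoxic drug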
# * = called active by the depositor; x = no result given. An excerpt weighted towards active compounds, which were near 1.9% of everything screened. Unless noted, no stated cut-off is given here; in the data, active means inhibition above about 22%; inactive means the rest.
SMILES,Ba/F3 V617F tox,IEC-6 tox-1,APP 5UTR inh,KLF5 inhibitor,BaF3 parental,KLF5 inh confirm,IEC-6 tox-2,IEC-6 tox confirm
COc1ccccc1C1=NOC(COc2ccc3c(C)cc(=O)oc3c2)C1 (stereo unspecified),75.4*,83.3*,x,70.7*,78.2*,81.3*,60.6*,57.2*
Cc1ccc(OC(=O)c2cc(C)nn2C(C)(C)C)cc1,1.0,-2.8,x,-13.9,2.7,x,x,x
CCOC(=O)C(C)Oc1cccc2c(=O)n(CC(=O)NCc3ccccc3)ccc12 (stereo unspecified),72.8*,81.5*,x,63.1*,76.2*,83.6*,57.5*,58.1*
CN1CCc2c(sc(NC(=O)c3ccc4ccccc4c3)c2C(N)=O)C1,x,49.8*,x,-89.6,x,x,x,26.3*
COc1ccc(S(=O)(=O)N(CC(=O)NC2CC2)c2ccc(C)cc2)cc1OC,5.2,-1.3,10.2,-11.7,10.1,x,x,x
Cc1ccccc1C(=O)N1CCN(c2ccc(NC(=O)c3ccc([N+](=O)[O-])o3)cc2)CC1,x,97.9*,x,48.6,x,x,x,34.7*
CCCc1nc2c(sc3nc4c(cc32)COC(C)(C)C4)c(=O)n1Cc1ccco1,1.1,-1.6,-7.5,-21.8,6.8,x,x,x
O=C(c1ccc(Cl)cc1)C(CN1CCCCC1)c1ccccc1 (stereo unspecified),x,22.4*,x,-25.3,x,x,x,20.0
O=C(NCCCN1CCOCC1)c1ccccc1N1C(=O)[C@@H]2Cc3c([nH]c4ccccc34)C(c3cccc(Cl)c3)N2C1=O (stereo partly specified),x,0.4,x,0.3,x,x,x,x
CCOC(=O)c1[nH]c2c(c1C)C(=O)CC(c1ccc(OC)c(OC)c1)C2 (stereo unspecified),-2.2,2.7,44.4,-11.5,1.6,x,x,x
CCO[C@H]1OC(C(=O)NCc2nc3ccccc3[nH]2)=C[C@@H](C2CC2)[C@@H]1CCCO,74.3*,71.6*,85.9*,71.8*,73.4*,78.3*,64.1*,53.2*
COc1ccc(S(=O)(=O)N(CCCN2CCCC2=O)Cc2cc3cc(C)c(C)cc3[nH]c2=O)cc1,-0.7,-1.2,-8.0,10.3,2.2,x,x,x
COc1cc(C(=O)N/N=C/c2ccsc2C)cc(OC)c1OC,83.0*,89.3*,95.9*,76.0*,85.0*,86.4*,66.4*,60.2*
O=[N+]([O-])c1cc(S(=O)(=O)C(F)(F)F)ccc1Sc1nc2ccccc2s1,-3.1,-3.0,1.6,-17.9,2.1,x,x,x
COc1cccc(-n2nc(C#N)c(Cl)cc2=O)c1,8.1,28.1*,91.3*,11.6,-10.2,x,x,29.2*
CCC(=O)N(Cc1cc(=O)[nH]c2ccccc12)c1ccc(OC)cc1,x,-3.0,x,-40.1,x,x,x,x
CC(=O)/C(C#N)=C1\NC(=O)C(Cc2ccccc2C)S1 (stereo unspecified),3.8,70.9*,x,40.2,9.0,x,x,46.6*
COc1ccc2ccccc2c1/C=N/NC(=O)c1cccc([N+](=O)[O-])c1,x,2.2,x,-17.4,x,x,x,x
CC1=Nc2ccccc2/C1=C\c1sc(Nc2ccc(C)cc2)nc1O,75.8*,79.2*,95.8*,66.3*,75.3*,85.4*,58.3*,54.0*
CN(C)S(=O)(=O)n1cc(/C=C(\NC(=O)c2ccccc2F)C(=O)NCCCn2ccnc2)c2ccccc21,x,4.7,x,-1.8,x,x,x,x
CCCS(=O)(=O)c1ncc(Cl)c(C(=O)Nc2ccc(S(=O)(=O)Nc3ncccn3)cc2)n1,x,-4.8,x,-26.0,x,x,x,x
Cc1ccn2c(C(=O)CSc3ccccc3)c(C)nc2c1,0.0,23.2*,3.6,-26.9,-1.6,x,x,21.7
CC(C)CN(C)C(=O)CCc1nnc(Cc2cccc(C(F)(F)F)c2)o1,-2.8,0.6,-66.0,-62.2,-0.5,x,x,x
C(=C\c1ccccc1)/CSc1nnc(-c2ccccc2)n1Cc1ccco1,40.7*,34.2*,16.6,5.7,22.6,x,x,35.6*
COc1ccc(OCC(=O)Nc2ccccc2N2CCN(C)CC2)cc1,x,2.2,x,17.2,x,x,x,x
SMILES,Ba/F3 V617F tox,IEC-6 tox-1,APP 5UTR inh,KLF5 inhibitor,BaF3 parental,KLF5 inh confirm,IEC-6 tox-2,IEC-6 tox confirm
CSc1ncc(Cl)c(C(=O)Nc2ccc(C)c(C)c2)n1,x,2.5,x,-8.3,x,x,x,x
Cc1cc(C(=O)Nc2nc3ccc(Cl)cc3s2)nn1C,-4.1,-5.3,x,-148.0,0.5,x,x,x
O=C(NCC1CCCO1)c1ccc(CNS(=O)(=O)c2cccc(Cl)c2)cc1 (stereo unspecified),0.6,0.4,-12.8,-17.0,8.1,x,x,x
CCCCCc1ccc(-c2ccc(/C=C/C(=O)O)cc2)nc1,4.8,8.8,20.9,11.9,7.1,x,x,x
O=C(O)CSc1cc(NS(=O)(=O)c2ccc(Br)cc2)c2ccccc2c1O,x,53.5*,x,-51.7,x,x,x,-3.3
COc1c(Cl)cnn(-c2ccc(C)cc2)c1=O,5.8,-4.6,13.2,11.9,10.1,x,x,x
CC1CCN(Cc2c(C(=O)N/N=C/c3cc(Cl)ccc3O)nnn2-c2nonc2N)CC1,x,50.5*,x,68.6*,x,86.0*,42.4*,49.1*
O=C1OCC2=C1C(c1ccc(F)cc1)c1cc3c(cc1N2)OCO3 (stereo unspecified),59.0*,76.6*,94.8*,68.3*,15.6,88.2*,85.9*,83.6*
COc1ccc(NS(=O)(=O)c2ccc3ccccc3c2)c2ncccc12,x,60.2*,x,33.7,x,x,x,52.3*
CCOC(=O)N1CCC(NC(=O)c2ccc3c(c2)N=C(C)c2c(C)ccc(C)c2S3)CC1,x,87.4*,x,70.7*,x,86.9*,60.9*,67.5*
COc1cc(-c2noc(C)c2/C=C/c2ccc(N)cc2)cc(OC)c1OC,x,95.6*,x,65.7*,x,91.4*,73.4*,75.7*
c1ccc(-c2ccc(-c3ccccn3)s2)nc1,0.3,13.1,x,-65.0,-2.3,x,x,x
CN(c1ccccc1C(=O)O)S(C)(=O)=O,1.7,2.1,-9.4,7.2,5.7,x,x,x
O=C(NCCNC(=O)c1cnccn1)c1ccc(Cl)c(Cl)c1,x,11.2,x,-14.2,x,x,x,x
CC(C)Oc1ccccc1C1CC(=O)Nc2cc3c(cc21)OCCO3 (stereo unspecified),74.2*,88.4*,94.8*,80.1*,78.3*,98.4*,89.9*,56.0*
O=C1OCC2=C1C(c1ccc(F)cc1)c1cc3c(cc1N2)OCCO3 (stereo unspecified),95.7*,94.7*,93.7*,98.4*,95.7*,91.8*,84.1*,86.1*
Cc1ccc(Nc2nc(-c3sc(N)nc3C)cs2)cc1,x,-1.0,x,-77.2,x,x,x,x
CC(NC(=O)/C=C/c1ccco1)c1nc2ccccc2n1Cc1cccc(Cl)c1 (stereo unspecified),1.0,0.0,5.5,-12.3,4.2,x,x,x

# Screening data deposited in PubChem by several laboratories.
